Screening data deposited in PubChem by National Center for Advancing Translational Sciences (NCATS).
ATXN viability: Viability Counterscreen for Primary qHTS for Inhibitors of ATXN expression; S2 cells (HEK-293 line with an ATXN2-luciferase reporter) viability, CellTiter-Fluor protease fluorescence, 24 h; 400,000 compounds, 0.49% hits; Potency, µM (series often up to 56.7 µM), hits mostly cytotoxic; note: nearly all actives have a fitted effect of over 40% in size
HT1080-NT tox: qHTS for induction of synthetic lethality in tumor cells producing 2HG: qHTS for the HT-1080-NT fibrosarcoma cell line; 360,000 compounds, 1.6% hits; AID 686970, 2013; HT-1080-NT fibrosarcoma viability, CellTiter-Glo ATP luminescence, 48 h; Potency, µM (doses to about 46.1 µM), usual class: cytotoxic;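 note: NT is the 2HG producing partner of a matched IDH1 knockdown line; nearly all actives have a fitted effect of over 55% in size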
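Luminescent CellTiter-Glo readout after 48 hours of compound exposure at 37 degrees C defined viability of HT-1080-NT cells. Activity was normalized to DMSO wells and cell-free media wells; concentration-response curves were fitted and assigned curve classes.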
HT1080 IDH1KD tx: qHTS for induction of synthetic lethality in tumor cells producing 2HG: qHTS for the HT-1080-IDH1KD cell line | HT-1080 IDH1 knockdown viability, ATP luminescence, 48 h | AID 686971, 2013 | Potency, µM (titrated, usually from 46.1 µM), actives largely listed as cytotoxic | 360,000 compounds, 2% hits
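% activity derives from luminescence (CellTiter-Glo), normalised to DMSO and no-cell wells. HT-1080-IDH1KD cells, 750/well, had 48 h compound exposure at 37 °C.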
TGFb SMAD3 inh: qHTS for Inhibitors of TGF-b; HepG2 CAGA-GFP TGF-b/SMAD3 reporter, GFP fluorescence, 18 h; TGF-beta stimulated, 500 pg/mL final; Potency, µM (top dose mostly 46.1 µM), hits mostly inhibitors; 410,000 compounds, 1.2% hits; AID 588855, 2011; note: nearly all actives have a fitted effect of over 65% in size
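TGF-beta reporter screen: HEPG2 CAGA-GFP, 1% FBS, 500 pg/mL TGF-beta final, 18 h; per-cell GFP summed per well; curves fitted and categorized by class.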
ATXN2 expr inh: Primary qHTS for Inhibitors of ATXN expression; HEK-293 ATXN2-luciferase reporter, luminescence, 24 h; Potency, µM (top dose mostly 57 µM), most hits filed as inhibitors; 360,000 compounds, 0.72% hits; AID 1745845, 2022; note: nearly all actives have a fitted effect of over 55% in size
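qHTS (up to 57 uM final) was run with 24 h compound exposure of reporter cells at 37 °C. Each well was multiplexed: SteadyGlo luminescence measured ATXN2-luciferase expression after a fluorogenic Gly-Phe-AFC viability readout (25 uM final).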
HepG2 tox: qHTS for Inhibitors of TGF-b: Cytotox Counterscreen | HepG2 CAGA-GFP viability, ATP luminescence, 18 h | Potency, µM (titrated, usually from 46.1 µM), actives largely listed as cytotoxic | 410,000 compounds, 0.76% hits
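HepG2 CAGA-GFP cells (1000/well, DMEM with 1% FBS) received compound, then TGF-beta at 500 pg/mL final, and were incubated 18 hours at 37 degrees C. Viability was read by CellTiter-Glo luminescence. Media-only wells were set as complete cell-killing and DMSO as no toxicity.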
SK-N-SH 3D tox: qHTS of pediatric cancer cell lines to identify multiple opportunities for drug repurposing: Orthogonal 3D viability screen for SK-N-SH cells; Potency, µM (highest dose often 30.7 µM), actives largely listed as inhibitors; shares compounds with ATXN2 expr inh; SK-N-SH 3D spheroid viability, PI/Hoechst imaging, 72 h; 65 compounds, 70% hits
SJGBM2 3D viab: qHTS of pediatric cancer cell lines to identify multiple opportunities for drug repurposing: Orthogonal 3D viability screen for SJ-GBM2 cells | SJ-GBM2 3D spheroid viability, PI/Hoechst imaging, 72 h | AID 1347136, 2019 | 65 compounds, 80% hits | Potency, µM (top dose mostly 30.7 µM), most hits filed as inhibitors | shares compounds with ATXN2 expr inh
Daoy 3D tox: qHTS of pediatric cancer cell lines to identify multiple opportunities for drug repurposing: Orthogonal 3D viability screen for Daoy cells. shares compounds with ATXN2 expr inh. Daoy 3D spheroid viability, PI/Hoechst imaging, 72 h. Potency, µM (doses to about 30.7 µM), actives largely listed as inhibitors. 65 compounds, 50% hits. AID 1347137, 2019
TC32 3D caspase: qHTS of pediatric cancer cell lines to identify multiple opportunities for drug repurposing: Orthogonal 3D caspase screen for TC32 cells; shares compounds with ATXN2 expr inh; Potency, µM (highest dose often 30.7 µM), hits mostly inhibitors; 65 compounds, 30% hits; TC32 3D spheroids, caspase-3/7 fluorescence imaging, 24 h
TC32 3D tox: qHTS of pediatric cancer cell lines to identify multiple opportunities for drug repurposing: Orthogonal 3D viability screen for TC32 cells; TC32 3D spheroid viability, PI/Hoechst imaging, 72 h; Potency, µM (top dose mostly 30.7 µM), actives largely listed as inhibitors; shares compounds with ATXN2 expr inh; AID 1347139, 2019; 65 compounds, 60% hits
MG63 3D tox: qHTS of pediatric cancer cell lines to identify multiple opportunities for drug repurposing: Orthogonal 3D viability screen for MG 63 (6-TG R) cells; shares compounds with ATXN2 expr inh; MG-63 (6-TG R) 3D spheroid viability, PI/Hoechst imaging, 72 h; Potency, µM (titrated, usually from 30.7 µM), hits mostly inhibitors; 65 compounds, 50% hits; AID 1347140, 2019
RD spheroid: qHTS of pediatric cancer cell lines to identify multiple opportunities for drug repurposing: Orthogonal 3D viability screen for RD cells | shares compounds with ATXN2 expr inh | RD rhabdomyosarcoma 3D spheroid viability, PI/Hoechst imaging, 72 h | Potency, µM (titrated, usually from 30.7 µM), actives largely listed as inhibitors | 65 compounds, 50% hits
Hits are given with their value; 0 = inactive; ? = inconclusive; - = no result given. Sampled rows, rich in hits. Any-hit rate of the full collection: about 3.9%. Calls come from the whole dose curve; as a rule, active = well fitted curve in the direction sought with a large enough effect; inconclusive = small, poorly fitted or top-dose-only effect, or another doubt; inactive = no such curve, though single readings can be large; an effect the other way counts as inactive or inconclusive.

SMILES	ATXN viability	HT1080-NT tox	HT1080 IDH1KD tx	TGFb SMAD3 inh	ATXN2 expr inh	HepG2 tox	others
Cn1nc(-c2ccc(C(=O)Nc3ccc(OC(F)(F)F)cc3)cc2)c2ccccc2c1=O	?	-	-	?	0	0
COc1cc([C@@H]2c3cc4c(cc3[C@H](O)[C@H]3COC(=O)[C@H]23)OCO4)cc(OC)c1OC	?	?	0.0065µM	0	0	0	SK-N-SH 3D tox=0.023µM;SJGBM2 3D viab=0.036µM;Daoy 3D tox=?;TC32 3D caspase=0.057µM;TC32 3D tox=0.057µM;MG63 3D tox=?;RD spheroid=0.046µM
Oc1ccc2c3c1O[C@H]1[C@@H](O)C=C[C@H]4[C@H](C2)NCC[C@@]341	0	-	-	-	-	-
COC(=O)C12CCc3cc(OC)ccc3C1=CC(=O)C2 (configuration not stated)	0	0	0	0	-	0
O=C(NN=Cc1ccc(N(CCCl)CCCl)cc1)c1cc(=O)[nH]c(=O)[nH]1	0	0	0	0	?	0
Cc1ccccc1-c1nc(CS(=O)CC(=O)N2CCN(c3cc(Cl)ccc3C)CC2)c(C)o1 (configuration not stated)	0	-	-	?	0	0
Cc1ccc(C(=O)Nc2nc3ccccc3n2CCN2CCCC2)cc1	0	?	0	0	0	0
CCOc1ccc(-n2c(/C=C/c3ccccc3)nc3ccccc3c2=O)cc1	-	-	-	0	-	0
Cc1ccc(-c2nnc(Nc3ccc(OC(F)(F)Cl)cc3)c3ccccc23)cc1S(=O)(=O)NC(C)(C)CO	0	-	-	?	0	0
CCOC(=O)[C@]12Cc3ccccc3[C@H]1N(CCC(=O)OC)C(=O)c1ccccc12	?	?	?	-	0	-
C/C=C1/C[C@@H](C)[C@@](C)(O)C(=O)OCC2=CCN3CC[C@@H](OC1=O)[C@@H]23	-	-	-	0	-	0
O=C(CSc1nc(-c2ccccc2)c(-c2ccccc2)[nH]1)Nc1nccs1	?	?	?	?	?	0
